Sampled rows, rich in hits. Any-hit rate of the full collection: about 4.7%.
RecA splice inh = Mtb RecA intein splicing inhibitors, primary screen, biochemical, fluorescence, HTS; cell-free RecA intein splicing; 290,000 tested, 0.75% active; Protein RecA (Mycobacterium tuberculosis (strain ATCC 25618 / H37Rv)), P9WHJ3; AID 2221, 2009; inhibition, % (no concentration beside the values); in the data active = inhibition above about 30%;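 also: 0% = vehicle wells and 100% = reference inhibitor control wells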
CCHF vOTU inh = CCHFV vOTU protease inhibitors, primary screen, biochemical, Pep-AMC substrate, fluorescence. Crimean-Congo hemorrhagic fever virus L polyprotein viral ovarian tumor (vOTU) protease …. inhibition, % at 11.5 µM. 370,000 tested, 0.55% active; also: 0% = vehicle wells with enzyme and 100% = no enzyme wells
SARS 3CLpro inh = SARS-CoV 3CLpro protease inhibitors, primary screen, biochemical, quenched FRET | recombinant SARS-CoV 3CLpro, quenched FRET peptide cleavage | inhibition, % at 6 µM | 290,000 tested, 0.14% active | AID 1706, 2009; in the data active = inhibition above about 12%
FBA Mtb inh = Mtb FBA enzyme inhibitors, primary screen, biochemical, fluorescence, strain H37Rv; 360,000 tested, 2.3% active; inhibition, % at 1 µM; purified M. tuberculosis FBA, fluorescence read-out; Fructose-bisphosphate aldolase (Mycobacterium tuberculosis (strain ATCC 25618 / H37Rv)), …; AID 588726, 2011; in the data active = inhibition above about 27%;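 also: 0% = vehicle and 100% = reference inhibitor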
Target sequence (P9WQA3 whole entry, looked up): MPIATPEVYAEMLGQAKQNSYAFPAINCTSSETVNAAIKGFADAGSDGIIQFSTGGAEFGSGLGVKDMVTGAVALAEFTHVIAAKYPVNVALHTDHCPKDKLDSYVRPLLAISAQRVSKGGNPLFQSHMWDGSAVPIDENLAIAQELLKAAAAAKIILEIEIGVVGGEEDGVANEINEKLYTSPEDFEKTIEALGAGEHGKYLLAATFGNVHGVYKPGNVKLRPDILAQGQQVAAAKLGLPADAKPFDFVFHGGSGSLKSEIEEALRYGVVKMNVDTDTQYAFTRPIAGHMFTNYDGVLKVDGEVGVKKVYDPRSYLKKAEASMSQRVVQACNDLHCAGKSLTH
GDH-TPI inh = GDH-TPI coupling enzyme inhibitors, primary screen, artefact control for M. tuberculosis FBA inhibitor project, biochemical, absorbance, full deck; 360,000 tested, 1.2% active; GDH-TPI coupled enzyme counterscreen, NADH absorbance; inhibition, % at 4.8 µM;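 also: 0% = DMSO wells and 100% = wells lacking the enzyme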
DUSP3 inh = VHR1 phosphatase inhibitors, primary screen, biochemical, absorbance, uHTS. Dual specificity protein phosphatase 3 (Homo sapiens), P51452. recombinant VHR phosphatase, pNPP absorbance. inhibition, % at 13.3 µM. 290,000 tested, 0.52% active. AID 1654, 2009; in the data active = inhibition above about 50%
Target sequence (P51452 whole entry, looked up): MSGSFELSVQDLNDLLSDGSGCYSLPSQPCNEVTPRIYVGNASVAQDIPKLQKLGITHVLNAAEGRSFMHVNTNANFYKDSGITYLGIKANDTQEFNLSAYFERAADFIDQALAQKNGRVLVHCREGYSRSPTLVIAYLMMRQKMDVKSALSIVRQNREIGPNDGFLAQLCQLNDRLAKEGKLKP
GFP chromophore = counter-screen: blocks GFP chromophore formation, dose response, counter-screen, biochemical, fluorescence, homogeneous; 2,100 tested, 83% active; cell-free GFP chromophore formation; shares compounds with RecA splice inh; EC50, µM; call rule not given here
* hit, by the source's call; / = no result given. Rule as the data show it, unless noted: active = inhibition above about 30%; inactive = the rest.

SMILES	RecA splice inh	CCHF vOTU inh	SARS 3CLpro inh	FBA Mtb inh	GDH-TPI inh	DUSP3 inh	GFP chromophore
CCCCCCCCN1C(=O)N2Cc3ccc(C)cc3C2CS1(=O)=O (stereo unspecified)	/	-0.3	/	/	/	/	/
O=C(Cc1cc(=O)[nH][nH]1)N/N=C/c1c(F)cccc1Cl	95.2*	4.9	3.8	2.3	1.9	10.2	7.87*
CCOc1ccc(N(CC(=O)NCCSCc2ccco2)S(=O)(=O)c2ccc(F)cc2)cc1	-4.4	0.4	3.6	-0.9	1.4	17.9	/
CCc1ccc(N2C(=O)C(Cl)=C(N3CCOCC3)C2=O)cc1	77.6*	-2.7	-0.4	-5.2	-4.5	7.4	5.28*
O=C1/C(=C/Nc2ccc3c(c2)OCO3)CCc2ccccc21	49.0*	14.0	-4.0	-5.1	4.7	16.6	3.24*
O=C(OCn1ncc(Cl)c(Cl)c1=O)c1ccc(C(F)(F)F)cc1	80.1*	-0.2	5.7	-0.9	2.9	12.8	1.39*
COc1ccc(S(=O)(=O)Nc2ccc(O)c3ccccc23)cc1	95.8*	81.9*	2.2	0.6	20.2	-27.1	0.136*
CCCc1[nH]nc2c1C(c1ccc(OC)c(CSC3=NCCS3)c1)C(C#N)=C(N)O2 (stereo unspecified)	74.5*	9.8	3.8	-2.6	-3.8	10.8	14.8*
CS(=O)(=O)c1nc(-c2ccco2)cc(C(F)(F)F)n1	39.9*	/	2.7	/	/	10.7	>38
CCN(CC)S(=O)(=O)c1ccc(N2CCN(S(=O)(=O)c3ccccc3C#N)CC2)nc1	31.7*	-1.1	-2.4	6.8	4.2	17.5	>38
CS(=O)(=O)c1ncc(Cl)c(C(=O)Nc2ccc(N3CCOCC3)cc2)n1	45.1*	/	-0.5	-2.9	11.3	-1.5	38*
CCCCCCCNC(=O)C1(CC2CC(c3ccc(Cl)cc3)=NO2)CCN(C(=O)C2(C)CC2)CC1 (stereo unspecified)	9.5	/	-4.2	-0.8	-5.0	-26.0	/
Cc1[nH][nH]c(=O)c1C(c1ccc(F)cc1)c1c(C)[nH][nH]c1=O	97.8*	-6.5	-2.6	3.2	-4.3	24.0	0.616*
CCCCCCCCN1C(=O)[C@@H](CC(=O)NCC2CCCCC2)C[C@@]2(C(=O)OC)C1=C[C@H](C(C)(C)C)O[C@@H]2C	/	5.1	/	/	/	/	/
Nc1ccc(C2=Nc3cccc4cccc(c34)N2)cc1	6.0	19.7	4.4	-3.7	6.5	-3.8	/
COC(=O)c1cc2c(c3c4cc(OC)ccc4n(S(=O)(=O)c4cccc(C)c4)c13)C(=O)N(C)C2	/	4.6	/	/	/	/	/
O=C(Nc1ccc(Cl)cc1)C(Cl)C(=O)c1ccccc1 (stereo unspecified)	45.9*	-6.4	-1.8	-0.1	5.7	21.4	38.3*
O=c1cc(-c2ccccc2)[nH]n1-c1ccc([N+](=O)[O-])cc1	45.7*	/	11.3	-2.3	19.1	28.7	30.4*
CCOC(=O)c1sc(N(Cc2ccccc2)C(=O)CCl)nc1C	88.4*	12.3	5.9	2.7	-0.8	-28.8	3.07*
COc1cc(C(C(=O)NC2CCCCC2)N(CCN2CCOCC2)C(=O)C2COc3ccccc3O2)cc(OC)c1OC (stereo unspecified)	46.6*	0.0	-3.3	-1.0	-3.5	22.2	>38
N/C(Cc1ccc([N+](=O)[O-])cc1)=N\OC(=O)Cc1ccccc1	3.0	-3.3	0.4	0.1	2.3	-4.7	/
O=S(=O)(Nc1c(O)ccc2ccccc12)c1ccccc1	93.3*	-0.6	/	-0.3	-7.6	/	2.2*
O=C(NCCN1CCOCC1)c1ccc(NC(=O)c2ccc(Br)o2)cc1	/	-1.6	/	/	/	/	/
COc1ccc(-c2csc(CCN3N=C(C)CC3=O)n2)cc1	85.8*	6.8	-0.7	0.3	4.8	25.6	4.77*
O=C(Cc1cc(=O)[nH][nH]1)N/N=C/c1ccccc1Cl	74.0*	-7.8	1.3	/	/	21.2	7.7*
SMILES	RecA splice inh	CCHF vOTU inh	SARS 3CLpro inh	FBA Mtb inh	GDH-TPI inh	DUSP3 inh	GFP chromophore
CC(C)CN(C(=O)CN(C)C(=O)Cc1c(F)cccc1Cl)c1c(N)n(CC(C)C)c(=O)[nH]c1=O	/	-0.5	/	1.8	14.3	/	/
CC(C)C(=O)Nc1ccc(Nc2ccccc2)cc1	0.6	-0.6	2.5	-0.1	9.7	-15.0	/
C=CCn1c(COc2ccccc2)nnc1SCC(=O)c1ccc(OC)cc1	/	11.3	/	/	/	/	/
C/C(=N\NC(=O)c1ccncc1)c1cc2ccccc2oc1=O	93.3*	-12.1	0.6	-2.3	2.2	-16.1	15*
Cc1ccc(NC(=O)c2cccc(S(=O)(=O)N3CCN(c4ccccc4)CC3)c2)nc1	3.3	-6.1	/	1.6	2.1	/	/
COc1ccccc1C(NC(C)=O)c1c(O)ccc2ccc(O)cc12 (stereo unspecified)	78.7*	-4.3	/	7.4	2.3	/	5.15*
COc1cccc(C2C3CN(C)CC=C3C(C#N)=C(N)C2(C#N)C#N)c1OC (stereo unspecified)	-73.7	2.1	-1.7	5.8	8.2	4.8	/
COc1cc(C(=O)NCc2nnc(SCC(=O)NC3CCCC3)o2)cc(OC)c1OC	-3.7	6.1	4.7	1.3	8.6	-7.2	/
COc1ccc(N2C(=O)CC(N(CCc3ccccc3)C(=O)/C=C/C(=O)O)C2=O)cc1 (stereo unspecified)	0.8	-8.9	0.5	-2.0	-11.0	3.1	>38
Cc1ccc(C2NC(=O)c3n[nH]c(C)c32)cc1 (stereo unspecified)	/	9.1	/	/	/	/	/
CCN1CCN(c2oc(-c3ccco3)nc2C#N)CC1	-8.8	0.2	-8.4	17.6	10.3	12.5	/
O=C1c2ccccc2-n2c1nc1ccccc1c2=O	71.3*	2.5	-2.0	-2.2	13.2	16.5	1.32*
Nc1c2c(nc3ccccc13)CCCC2	0.2	1.3	-1.1	-1.4	13.0	-10.7	/
N#Cc1cc([N+](=O)[O-])c(-n2nnc3ccccc32)c([N+](=O)[O-])c1	94.1*	/	-4.1	-10.6	6.1	20.2	>38
Cc1c(C(=O)NCC2CCCO2)oc2ccc3c(c12)C(=O)CC(C)(C)O3 (stereo unspecified)	1.2	-27.2	0.1	17.2	18.6	15.1	/
CCN(CC)CCCN(Cc1cc2cc3c(cc2[nH]c1=O)OCO3)C(=S)NCCCN(C)C	-3.2	-30.8	-6.3	19.6	22.3	69.7	/
